Drawing on PubChem BioAssay (EPA / NIEHS), this text covers outcome and AC50 for 15 compounds.

Where “and” joins values, the source holds several entries; their conditions need not be identical. Equal entries are not always repeated. Where a structure was tested more than once in an assay, its records may differ in their call. Calls of active or inactive are those of the source. The calls were made as follows: active = hit-call score of the fitted dose curve at least 0.9, where 1 is the maximum; inactive = score below 0.9.

Holding throughout (details): primary human HUVEC with PBMC; actives raise or lower the signal
Read-out in experiment [1]: Monocyte Chemoattractant Protein-1 (MCP1), CCL2 (gene 6347)
In words: BSK_LPS_MCP1: BioMAP Diversity Plus: LPS Assay for Monocyte Chemoattractant Protein-1 (MCP1) Biomarker Activity (AID 2283081).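 As to AC50: co-culture stimulated with LPS; secreted MCP-1 protein quantified by ELISA in culture supernatant.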 Put shortly:
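Secreted MCP-1 read by ELISA at 24 h post-dosing in an LPS-activated co-culture of endothelial cells with peripheral blood mononuclear cells. Fits run in both directions, DMSO as baseline; parallel SRB staining tracks overt cytotoxicity.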

A short description of experiment [2]: BSK_LPS_PGE2: BioMAP Diversity Plus: LPS Assay for Prostaglandin E2 (PGE2) Biomarker Activity (AID 2283082).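 As to AC50: secreted prostaglandin E2 measured by ELISA in LPS-stimulated co-culture.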 Put shortly:
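PGE2 release measured by ELISA in an LPS-activated co-culture of human umbilical vein endothelial cells and peripheral blood mononuclear cells, read at 24 h post-dosing. DMSO served as baseline for bidirectional curve fitting.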

Read-out in experiment [3]: Macrophage colony-stimulating factor (MCSF), CSF1 (gene 1435)
As to the kind of experiment: BSK_LPS_MCSF: BioMAP Diversity Plus: LPS Assay for Macrophage colony-stimulating factor (MCSF) Biomarker Activity (AID 2283083). A digest of the protocol: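 Bidirectional fitting against DMSO was applied to M-CSF levels read by ELISA at 24 h post-dose. The system pairs human umbilical vein endothelium with peripheral blood mononuclear cells; parallel SRB staining tracked cytotoxicity.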

Read-out in experiment [4]: Tissue Factor, F3 (gene 2152)
As to the kind of experiment: BSK_LPS_TissueFactor: BioMAP Diversity Plus: LPS Assay for Tissue Factor Biomarker Activity (AID 2283084). Put shortly: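 Compound was added to an endothelial cell/PBMC co-culture, and after 24 h tissue factor (CD142) was read by ELISA. Gain or loss of signal was fitted against a DMSO baseline, and parallel SRB staining (560 nm) tracked overt cytotoxicity.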

Read-out in experiment [5]: Tumor necrosis factor (Homo sapiens) (UniProt P01375)
As to the kind of experiment: BSK_LPS_TNFa: BioMAP Diversity Plus: LPS Assay for Tumour Necrosis Factor alpha (TNFa) Biomarker Activity (AID 2283085).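 As to AC50: TNFa protein level quantified by ELISA in the co-culture.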 A digest of the protocol:
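TNFa was quantified by ELISA in LPS-activated co-cultures of human endothelial cells and PBMC, 24 h post-dosing. Both increases and decreases versus DMSO were fitted.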

Read-out in experiment [6]: CD38, CD38 (gene 952)
In words: BSK_SAg_CD38: BioMAP Diversity Plus: SAg Assay for CD38 Biomarker Activity (AID 2283087). A digest of the protocol:
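CD38 quantified by ELISA (fluorescence) in a superantigen-activated endothelial cell–PBMC co-culture at 24 h post-dose. Activity fitted in both directions relative to DMSO; parallel SRB and Alamar Blue cytotoxicity read-outs.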

Read-out in experiment [7]: CD40, CD40 (gene 958)
As to the kind of experiment: BSK_SAg_CD40: BioMAP Diversity Plus: SAg Assay for CD40 Biomarker Activity (AID 2283088). Put shortly:
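CD40 is measured by fluorescence ELISA in an endothelial/PBMC primary human co-culture at 24 h post-dose. Fitting is bidirectional, DMSO baseline. Parallel SRB staining (560 nm) flags cytotoxicity.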

Read-out in experiment [8]: CD69, CD69 (gene 969)
As to the kind of experiment: BSK_SAg_CD69: BioMAP Diversity Plus: SAg Assay for CD69 Biomarker Activity (AID 2283089).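 As to AC50: cell surface CD69 protein quantified by ELISA with fluorescence detection.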 A digest of the protocol:
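ELISA, fluorescence read-out: CD69 on human umbilical vein endothelial cell + PBMC co-culture, 24 h post-dosing. Gain or loss of signal fitted bidirectionally against DMSO baseline.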

Read-out in experiment [9]: Monocyte Chemoattractant Protein-1 (MCP1), CCL2 (gene 6347)
As to the kind of experiment: BSK_SAg_MCP1: BioMAP Diversity Plus: SAg Assay for Monocyte Chemoattractant Protein-1 (MCP1) Biomarker Activity (AID 2283090). A digest of the protocol: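 Values derive from bidirectional fitting of ELISA-measured MCP1 against DMSO controls. Readings were taken 24 h after dosing human vascular endothelial cells co-cultured with peripheral blood mononuclear cells under superantigen stimulation.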

Read-out in experiment [10]: Vascular cell adhesion molecule 1 (VCAM1), VCAM1 (gene 7412)
As to the kind of experiment: BSK_LPS_VCAM1: BioMAP Diversity Plus: LPS Assay for Vascular cell adhesion molecule 1 (VCAM1) Biomarker Activity (AID 2283086). A digest of the protocol:
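VCAM-1 quantified by ELISA in an LPS-activated co-culture of human endothelial cells and peripheral blood mononuclear cells, read 24 h post-treatment. Fitted in both directions versus DMSO; parallel SRB staining flags overt cytotoxicity.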

Tumor necrosis factor (Homo sapiens), sequence (P01375 whole entry, looked up): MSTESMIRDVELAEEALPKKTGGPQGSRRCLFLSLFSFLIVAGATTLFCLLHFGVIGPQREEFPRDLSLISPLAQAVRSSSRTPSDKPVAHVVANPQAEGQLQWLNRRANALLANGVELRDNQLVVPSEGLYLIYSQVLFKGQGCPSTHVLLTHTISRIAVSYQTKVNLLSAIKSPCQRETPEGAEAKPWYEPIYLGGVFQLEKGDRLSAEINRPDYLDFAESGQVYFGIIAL

Turning to `ClC1=C(Cl)[C@]2(Cl)[C@@H]3[C@H]4C[C@H]([C@@H]5O[C@H]45)[C@@H]3[C@@]1(Cl)C2(Cl)Cl`, the outcome in experiment [1], in experiment [2], in experiment [3], in [4], in experiment [6] and in [8] was inactive. Further, the result in experiment [9] was inactive. Besides, the AC50 in [5] was 4.16 µM (active); in [7], 8.47 µM (active).

As to `O=C(O)C(F)(F)C(F)(F)C(F)(F)C(F)(F)C(F)(F)C(F)(F)C(F)(F)C(F)(F)F`, the AC50 in [1] was 47.9 µM (active) and 58.4 µM (active); in [10], 51.5 µM (active) and 54.3 µM (active); in experiment [6], 49.6 µM (active) and 47 µM (active); in [7], 30 µM (active); in experiment [8], 42.7 µM (active) and 43.5 µM (active); in experiment [9], 47.6 µM (active). Also, the result in [1], in experiment [3], in experiment [4], in experiment [5], in experiment [10] and in experiment [6] was inactive. Further, the result in experiment [7], in experiment [8] and in [9] was inactive.

As for `CN(C)c1nc(=O)n(C2CCCCC2)c(=O)n1C`, the outcome in [1], in experiment [2], in experiment [3], in experiment [4], in [5] and in experiment [10] was inactive. Besides, the outcome in [6], in [7], in [8] and in experiment [9] was inactive.

Take `CCCCCCCCCC[N+](C)(C)CCCCCCCCCC`: the AC50 in [1] was 4.16 µM (active); in experiment [2], 3.88 µM (active); in [3], 3.79 µM (active); in experiment [4], 4.31 µM (active); in experiment [5], 3.79 µM (active); in [10], 7.43 µM (active). The AC50 was 2.38 µM (active) in experiment [6], 4.45 µM (active) in experiment [7], 4.61 µM (active) in [8] and 3.45 µM (active) in experiment [9].

For `CCOCCOC(C)=O`, the result in experiment [1], in experiment [2], in experiment [3], in experiment [4], in [5] and in experiment [10] was inactive. Further, the outcome in experiment [6], in [7], in [8] and in experiment [9] was inactive.

Consider `O=C(O)C(F)(F)C(F)(F)C(F)(F)C(F)(F)C(F)(F)C(F)(F)C(F)(F)C(F)(F)C(F)(F)F`, for which the AC50 in [1] is 33.2 µM (active) and 54.1 µM (active) and 54.5 µM (active); in experiment [3], 58.7 µM (active) and 52.5 µM (active); in experiment [4], 45.6 µM (active) and 50.6 µM (active); in [5] it was 54.1 µM (active) and 43.6 µM (active); in [10], 31.2 µM (active) and 56.6 µM (active) and 55.5 µM (active); in experiment [6], 30.4 µM (active) and 53 µM (active) and 51.9 µM (active). For the same compound, the AC50 in experiment [7] was 32.3 µM (active) and 51.6 µM (active) and 44.6 µM (active); in experiment [8] it was 29.2 µM (active) and 46.9 µM (active) and 46.4 µM (active); in [9], 30.6 µM (active) and 50.1 µM (active) and 49.7 µM (active). In addition, the result in experiment [3], in experiment [4] and in experiment [5] was inactive.

For `COS(=O)(=O)OC`, the result in [1], in [2], in [3], in [4], in experiment [10] and in [6] was inactive. Besides, the outcome in experiment [7], in experiment [8] and in experiment [9] was inactive. The AC50 in experiment [5] is 0.318 µM (active).

Turning to `CCCCCCCCOC(=O)c1ccccc1C(=O)OCCCCCCCC`, the result in experiment [1], in [2], in experiment [3], in experiment [4], in experiment [5] and in experiment [7] was inactive. Besides, the result in experiment [8] and in experiment [9] was inactive. In addition, the results for the AC50 in experiment [10] and in experiment [6] were 7.64 µM (active) and 11.2 µM (active), respectively.

Turning to `COc1ccc(O)c(C(C)(C)C)c1`, the result in [1], in [3], in experiment [4], in experiment [5], in experiment [10] and in [6] was inactive. In addition, the result in [7], in experiment [8] and in [9] was inactive. In addition, the AC50 in experiment [2] was 1.71 µM (active) and 2.48 µM (active) and 4.59 µM (active); in experiment [7] it was 28.9 µM (active).

`Cc1ccc(O)c(C)c1`: the outcome in experiment [1], in [3], in [4], in [5], in [6] and in [7] was inactive. Further, the result in experiment [8] and in [9] was inactive. In addition, in experiment [10], the AC50 is 4.7 µM (active).

For `ClC(Cl)=C(c1ccc(Cl)cc1)c1ccc(Cl)cc1`, the AC50 in experiment [1] was 35.4 µM (active); in [2], 8.02 µM (active); in experiment [4], 32.3 µM (active); in [5], 31.8 µM (active); in experiment [10] it was 30.4 µM (active); in experiment [6] it was 33.3 µM (active). Moreover, the AC50 in [7] is 32.5 µM (active); in experiment [8] it was 30.6 µM (active); in experiment [9], 39.2 µM (active).

As to `Cc1cc2c3c(c1)C(c1ccccc1)=N[C@@H](NC(=O)c1ccncc1)C(=O)N3CC2`, the outcome in experiment [1], in [2], in [4] and in experiment [10] was inactive. Further, the AC50 in experiment [3] is 4.6 µM (active); in experiment [5], 7.3 µM (active); in experiment [6], 11.8 µM (active); in experiment [7], 20 µM (active); in [8] it was 5.02 µM (active); in experiment [9] it was 20 µM (active).

In the case of `Oc1ccc(Cl)cc1Cl`, the outcome in experiment [1], in [2], in experiment [3], in [4], in [5] and in [10] was inactive. For the same compound, the outcome in experiment [6], in experiment [7], in experiment [8] and in experiment [9] was inactive.

As to `Sc1ccccc1`, the outcome in experiment [1], in [2], in [3], in experiment [4], in experiment [5] and in experiment [10] was inactive. Moreover, the result in experiment [6], in [7], in [8] and in [9] was inactive.

With `ClC1=C(Cl)[C@]2(Cl)[C@@H]3[C@@H]4C[C@@H]([C@H]5O[C@@H]45)[C@@H]3[C@@]1(Cl)C2(Cl)Cl`, the outcome in experiment [1], in experiment [2], in experiment [3], in experiment [4], in experiment [8] and in experiment [9] was inactive. Besides, the AC50 was 3.05 µM (active) in [5], 14.4 µM (active) in [10], 14.4 µM (active) in experiment [6] and 11.2 µM (active) in [7].
